The whole screen tested about 69,000 compounds, of which about 8,600 (12%) showed an effect of 50% or more. The sample as a whole holds a higher share of strong results than the screen did.
Tested on: Plasmodium berghei
Assay: Screen against P. berghei liver stage (PbLuc), transformed with Luciferase, at 10uM
Type: functional, HepG2
Conditions: tested at 10 uM

Row | Compound | INHIBITION [%]
1 | Cc1cccc(C(=O)Nc2ccc(OC3CCN(C)CC3)cc2)c1 | 63.5
2 | CCn1nc(C)c2nn(CC(=O)NC3CCSCC3)cc21 | 25.4
3 | CCn1ncc(S(=O)(=O)NC(C)c2cc(OC)ccc2OC)c1C (configuration not stated) | 32.3
4 | CSc1cc2c(cc1NC(=O)NCC1CCOC1)OCCO2 (configuration not stated) | 67.3
5 | COCCN1C(=O)CCC12CCN(c1ncc(F)cn1)CC2 | 14.1
6 | COc1ccc(NC(=O)C(C)(C)C)cc1OCc1cccnc1 | 43.4
7 | Cc1ccc(C2CCCN2S(=O)(=O)N(C)CCc2ccccn2)o1 (configuration not stated) | -17.35
8 | CN(Cc1ccncc1)C1COC2(CCN(Cc3ccsc3)CC2)C1 (configuration not stated) | 49.7
9 | CSc1ccccc1C(=O)N(C)Cc1nncn1C(C)C | 37.4
10 | CO[C@@H]1CC[C@H]2[C@H]1OCCN2C(=O)COc1ccc(C)cc1 | 47.5
11 | Cn1ccnc1CN1CCC(Cc2ccccn2)CC1 | 38.2
12 | CC(=O)Nc1cccc2c1ccn2CC(=O)Nc1nc[nH]n1 | 21.5
13 | Cc1ccc(S(=O)(=O)Nc2ccc(=O)n(C)c2)cc1 | 46.5
14 | N#Cc1cc(F)c(NCCc2ccc(S(N)(=O)=O)cc2)c(F)c1 | 37.8
15 | Cc1cc2n(n1)CCN(c1nc(N(C)C)nc3c1CCNC3)C2 | 57.6
16 | COC(=O)C(NC(=O)c1cc(C)ccc1C)c1cccnc1 (configuration not stated) | 32.2
17 | Cc1cc(NCCO)nc(-c2ccccc2O)n1 | -16
18 | O=C1CCC(=O)N1c1nn(Cc2cccc(F)c2)cc1Cl | 14.5
19 | Cc1cnn(C2CCCN(C(=O)Cc3ccc4c(c3)CCO4)C2)c1 (configuration not stated) | 31.8
20 | CC(CNC(=O)c1ccc(=O)[nH]n1)N1CCc2ccccc21 (configuration not stated) | 53
21 | CSCCC1c2nc[nH]c2CCN1Cc1ccccc1C#N (configuration not stated) | 40.9
22 | Cc1cc(C)c2nc(CN3CCOCC(O)C3)cc(O)c2c1 (configuration not stated) | 17.6
23 | OC1CCN(Cc2ccc(CNc3ncc(Cl)cc3F)cc2)CC1 | 63.7

Row | Compound | INHIBITION [%]
24 | CCCc1nnc(N2CCC3(CC2)CC(=O)NC(=O)C3)o1 | -10.2
25 | Cc1ccc(C(=O)N2Cc3c(CN4CCCCC4)nn(C)c3C2)cc1C | 65.4
26 | COc1cccc(OC2CN(C(=O)c3ccnc(OC)c3)C2)c1 | 49.9
27 | O=C(N[C@@H]1CCC[C@@H](N2CCCC2)[C@@H]1O)c1cc2ccccc2[nH]1 | 48.4
28 | CCCN1CCN(C(=O)c2cnccc2C)[C@H]2CS(=O)(=O)C[C@H]21 | 19.4
29 | CCc1nc(CN(C)C2CCN(CCn3cccn3)C2)no1 (configuration not stated) | 14.1
30 | CCOC[C@@H]1CCC[C@@]12CN(Cc1cccnc1)CCO2 | 48.6
31 | O=c1[nH]nc2c(S(=O)(=O)N3CCN(c4ccc(F)cc4)CC3)cccn12 | 39.5
32 | COc1cccc(OCC(=O)N(C)c2cccnc2)c1 | 53.7
33 | CN(CC1Cc2ccccc2CN1C)C(=O)CSc1ccccn1 (configuration not stated) | -4.91
34 | CCNc1ncc(C(=O)NCc2ccc3nsnc3c2)cn1 | 31.9
35 | COCC1CC2(CCN(Cc3cccnc3)CC2)CN1c1ncccn1 (configuration not stated) | 22.2
36 | O=C1NC2(CCCN(C(=O)CCn3cccn3)C2)Oc2ccccc21 (configuration not stated) | 10.385
37 | CN1C(=N)NC(=O)/C1=C\c1ccc(-c2ccc(F)cc2)o1 | 19.3
38 | CCC(=O)N1CCCC1c1nc(N(C)C)ncc1-c1ccc(Cl)cc1 (configuration not stated) | 50.8
39 | CC1c2ncc(COCc3ccccn3)n2CCN1C1CCCC1 (configuration not stated) | 37.8
40 | O=C(NCC1(O)CCC1)NC(c1cc(F)ccc1F)C1CC1 (configuration not stated) | 31.2
41 | CC(NC(=O)c1ccc(F)cc1F)c1cnn(C)c1 (configuration not stated) | 33.3
42 | CCNC(=O)c1ccnc(N2CCCC(COc3ccccc3C)C2)c1 (configuration not stated) | 30.9
43 | CSCCc1ccc(NC(=O)NCc2ccnc(N(C)C)c2)cc1 | 72.85
44 | O=C(NCCN1CCC(c2cccs2)CC1)Nc1cccs1 | 9.54
45 | Cc1ccc2c(c1)OCCCC2NCc1nnc2n1CCCCC2 (configuration not stated) | -14.2
46 | CCCOc1ccc(C2SCC(=O)Nc3c2c(=O)[nH]n3C(C)C)cc1 (configuration not stated) | 15.1

Row | Compound | INHIBITION [%]
47 | COc1ccc(-c2ncccc2C(=O)N2C[C@@H]3CC[C@H]2C3)cn1 | 29.1
48 | COc1cccc2ccn(CC(=O)NCCC(C)C)c12 | 9.04
49 | COc1cc(C(=O)NCc2cc(N3CCOCC3)ncn2)ccn1 | 63.7
50 | CCc1nccn1C1CCCN(C(=O)c2ccn(C)c(=O)c2)C1 (configuration not stated) | 2.9
51 | CCn1ccnc1CN1CCN(C(C)C(=O)NC2CCCC2)CC1 (configuration not stated) | 36.85
52 | CCn1cc(CN2CCCN(C(=O)C3(C)CCOCC3)CC2)cn1 | 55.4
53 | CN(C)CCOCC1CN(C(=O)c2ccnnc2)Cc2ccnn2C1 (configuration not stated) | 39.8
54 | c1ccc(-n2cc(CNC3CCc4ncnn4C3)nn2)cc1 (configuration not stated) | 41.45
55 | CC(=O)c1cccc(OCCCC(=O)N(C)Cc2cscn2)c1 | 5.68
56 | CCN(CC1COc2ccccc2O1)C(=O)CCn1cncn1 (configuration not stated) | -4.4
57 | CN(CCSc1ccccc1)C(=O)C(c1cccnc1)N1CCOCC1 (configuration not stated) | 19.4
58 | CCS(=O)(=O)N1CCc2ccc(NC(=O)Nc3ccccc3C)cc21 | 34.5
59 | COCC(C)N1CCc2onc(-c3ccc(F)c(F)c3)c2C1 (configuration not stated) | 16.7
60 | CCCS(=O)(=O)N1Cc2nccn2CC(CN2CCCC2)C1 (configuration not stated) | 30.3
61 | c1ccc2c(c1)CCN2c1nc(N2CCOCC2)c2nn[nH]c2n1 | 39.9
62 | CC(C)C1CN(C(=O)c2ccncc2)CCS1 (configuration not stated) | 19.6
63 | O=S(=O)(Cc1ccccc1F)NC(CO)c1ccco1 (configuration not stated) | 45.1
64 | O=C(Cc1ccc(S(=O)(=O)C(F)F)cc1)N1CCC1 | 43.9
65 | COCc1cc(N(C)Cc2ccccn2)nc(C(C)(C)C)n1 | 27.7
66 | CC(C)CSCCN1CCCN(S(C)(=O)=O)CC1 | 75.6
67 | CCN1CC(COc2ccc(OC)cc2)Oc2ccncc2S1(=O)=O (configuration not stated) | -10.3
68 | Cc1noc(C)c1CN1CCN(Cc2cccnc2)c2ncccc2C1 | 22.9
69 | Cc1cc(NCCCOC(C)C)c2nncn2n1 | 13.4

Row | Compound | INHIBITION [%]
70 | N#Cc1cc(F)c(N2CCC(NS(=O)(=O)c3cccs3)CC2)c(F)c1 | 62.9
71 | Cc1nn(C)cc1C1=NS(=O)(=O)N(C)C(C(=O)Nc2ccc(Cl)cc2)=C1 | 77.7
72 | CN1CCN(C2COC3(CCN(Cc4ccsc4)CC3)C2)CC1 (configuration not stated) | 54.4
73 | CC1=CC(C)(C)N(CN2C(=O)c3ccccc3C2=O)c2ccc(C)cc21 | 67.4
74 | COc1cc(C#N)ccc1OCC(=O)NS(=O)(=O)c1ccccc1 | 50.6
75 | CN(Cc1cccc2ncccc12)C(=O)CCC(F)(F)F | 19.7
76 | CC(=O)N1CCn2c(COCc3csc(C)n3)cnc2C1C (configuration not stated) | -14.8
77 | CNS(=O)(=O)CC(=O)N1CCC(c2cc3ccccc3[nH]2)CC1 | 18.6
78 | c1coc(CN2CCc3ncnc(C4CCOC4)c3CC2)c1 (configuration not stated) | 79.6
79 | COc1cccc(CC(=O)N2CCCC2c2nc(C)c(F)c(O)n2)c1 (configuration not stated) | 3.91
80 | c1cncc(CN2CCc3ncnc(C4CCOC4)c3CC2)c1 (configuration not stated) | 30.7
81 | O=C(c1ccc(F)cc1F)N(CC(F)(F)F)C1CCOCC1 | 3.04
82 | Cc1cc(CN[C@H](C(N)=O)[C@@H](C)O)c(C)s1 | 38.7
83 | Cc1nc(CN)cc(NCc2ccccc2-n2cncn2)n1 | 33.7
84 | Cc1cc(CN(CCO)c2ccc(Br)cc2)on1 | 13.8
85 | CCOCC(=O)Nc1ncn(Cc2cccc(Br)c2)n1 | 61.8
86 | O=C(CCC1CCCN(S(=O)(=O)C2CC2)C1)Nc1ccc(Cl)cc1 (configuration not stated) | 28
87 | Cc1cc(NCCc2nnc(N)s2)nc(-c2cccnc2)n1 | 16.7
88 | Cc1cnn(CC2CCCN2Cc2cn3ccsc3n2)c1 (configuration not stated) | 37.9
89 | Fc1cccc(Oc2nccnc2C2CCN(C3CCOCC3)CC2)c1 | 52.7
90 | CC(SCC(=O)N(C)CC(=O)NC1CC1)c1ccccc1F (configuration not stated) | 85.7
91 | CCN1CCN(Cc2c(C3CCCC3)[nH]c3ncccc23)CC1 | 20.4
92 | CC1CN(c2ncnc3sccc23)CCN1c1nccs1 (configuration not stated) | 60.2

Row | Compound | INHIBITION [%]
93 | Cc1nc2cc(OCc3nc(C(=O)NC(CO)CO)co3)ccc2s1 | 29.4
94 | COc1ccc(-c2cnc(N(C)C)nc2C2CNCCO2)cc1 (configuration not stated) | 21.7
95 | COc1ccc(CNC(=O)NCCCNS(C)(=O)=O)cc1OC | 33.8
96 | CC1(C)[C@H](Cc2cc(CO)on2)C[C@@H]1N(CC1CC1)CC1CC1 | 27.2
97 | O=C(CCc1ccc(F)c(F)c1)N1CCCCC1Cn1cccn1 (configuration not stated) | 21.5
98 | Cn1cc(C(=O)CC2CCCN2C(=O)c2coc3ccccc23)cn1 (configuration not stated) | 3.15
99 | O=S(=O)(c1cccc(F)c1)N1CC[C@H]2[C@H]1CCN2c1ncccn1 | -12.4
100 | Cc1nccn1C1CCCN(C(=O)c2cc3c(F)cccc3[nH]2)C1 (configuration not stated) | 42
101 | COCC(=O)N1CCOC(c2ccc(N(C)C)cn2)C1 (configuration not stated) | 50.1
102 | Cc1ccc(-c2cc(-c3c(C)nn(CCO)c3C)c(C#N)c(N)n2)cc1 | 14.1
103 | CNc1nccc(-c2cn(C)nc2C)n1 | 29.4
104 | CC(NCc1ccccc1Cl)c1ccc(OCC(=O)NC2CC2)cc1 (configuration not stated) | 48.2
105 | CN1C(Cn2cccn2)C[C@@H]2CN(Cc3cnn(C)c3)CC[C@@H]21 (some centres not stated) | -10.3
106 | Cc1ccc(NC2CCN(C(=O)c3ccoc3C)CC2)nn1 | 28.95
107 | O=C(CN(Cc1ccco1)C1CC1)N1CCCCCC1 | -8.11
108 | Cn1cc(CN2CCCC23CCN(c2nc4ccccc4s2)CC3)cn1 | 47
109 | Cc1nnc(CN(C)CC2CCCCC2)o1 | 27.5
110 | CCN(C(=O)CCc1ccccc1)C1CC(=O)NC1=O (configuration not stated) | 9.4
111 | COCC(O)CNC(=O)Nc1c(F)cc(F)cc1-c1ccccc1 (configuration not stated) | 1.19
112 | COc1cc(C)nc(N2CCN(C(=O)c3cc(C)no3)CC2)n1 | 19.2

From ChEMBL document CHEMBL4513216, “Probing the Open Global Health Chemical Diversity Library for Multistage-Active Starting Points for Next-Generation Antimalarials” (ACS Infect Dis, 2020)
